# Assay results reported in ChEMBL document CHEMBL3988442, “University of Dundee, Small-Polar-MMV Screening Library” (2021).
# In all, about 48,000 compounds went through this assay and about 13,000 (27%) showed an effect of 50% or more. This is one part of the list.
# System: Wolbachia pipientis
# Test: Anti-Wolbachia Cell-Based Screen
# Type: functional
# Design: scale not given: in the data most compounds retested in dose-response had high values
# Conditions: 5 µM
row,Structure (SMILES),Percent Effect [%]
1,Cc1cnn(CC2CN(Cc3nnc(C4CC4)o3)CCO2)c1 (centres undefined),-1.438
2,CO[C@H]1COCCN(C(=O)c2ccc(C(F)(F)F)cc2)C1,-0.5949
3,COc1c(CNCc2cccc(Cn3cccn3)c2)c(C)nn1C,134.9
4,CS(=O)(=O)CCN1CCN(c2ccc(Cl)cn2)CC1,-5.169
5,O=C(O)C(F)(F)F.O=C(c1ccco1)N1CCO[C@@H]2CN(c3ccccn3)CC[C@@H]2C1,6.986
6,COc1ccccc1CC1CCN(C(=O)CCc2ccccn2)CC1,-10.18
7,COc1ccc(CCNC(=O)NCc2cccc(C(N)=O)c2)cc1OC,9.819
8,CN(Cc1ccncc1)C1COC2(CCN(Cc3cccs3)CC2)C1.O=C(O)C(F)(F)F.O=C(O)C(F)(F)F.O=C(O)C(F)(F)F (centres undefined),100.2
9,CC(NC(=O)Nc1cccnc1N1CCOCC1)c1ccncc1 (centres undefined),-4.832
10,Cc1nc(CN(C)C(=O)C2CCC(=O)N(CCN(C)C)C2)cs1 (centres undefined),7.495
11,O=C(NC1CCc2c(ccc(=O)n2CC2CC2)C1)c1cscn1 (centres undefined),-44.11
12,CCOc1ncccc1NC(=O)NC1CCN(C(=O)C2CC2)CC1,105.1
13,O=C(O)C(F)(F)F.O=C1CC(c2ccccc2)C2(CCN(C(=O)c3ccncc3F)CC2)N1 (centres undefined),7.558
14,COc1nn(C)c2c1CCCN(C(=O)c1ccccc1)C2,-3.094
15,CC(C)(CO)CCCNC(=O)NC1(C)Cc2ccccc2C1,128.7
16,Cn1nc(C2CN(C(=O)c3cccnc3)C2)c2nccnc21,106.4
17,Cc1nn(C)c2nc(N3CCCCC3c3ccc(F)cc3)sc12 (centres undefined),106.8
18,COc1cc(F)c(CN2CCN(CC(C)C)C(=O)C2C)cc1OC (centres undefined),4.949
19,Cc1ncc(CC(=O)N2CCCC(COc3ccccc3F)C2)c(=O)[nH]1 (centres undefined),16.93
20,COc1cc(CN2C[C@H](OC)[C@]3(CCCO3)C2)ccc1F,93.9
21,Cc1cc2[nH]c(=O)c(=O)[nH]c2cc1S(=O)(=O)NC1CCC(C)CC1 (centres undefined),107.5
22,COc1cc2c(cc1CN1C[C@@H](CN3CCOCC3)[C@@H](CO)C1)CCC2,3.11

row,Structure (SMILES),Percent Effect [%]
1,Cc1cccc(CN2CCN(Cc3ccccc3)CC(O)C2)n1 (centres undefined),-8.122
2,O=C(CN(Cc1ccccc1)CC1CCOCC1)NC(=O)NC1CC1,17.45
3,COC(=O)c1cccc(C(=O)N2CCCCC2CCn2ccnc2C)c1 (centres undefined),-0.7359
4,CN(C(=O)c1cccnc1OCC(F)F)c1ccc2c(c1)CCO2,-7.463
5,Cc1oc(C(=O)O)cc1S(=O)(=O)Nc1ccccc1F,96.87
6,CCc1cnc(N)nc1NCCCn1nc(C)nc1C,4.841
7,Cc1ccc(F)c2c1CCCN2C(=O)c1cn(CC(=O)N(C)C)nn1,122.6
8,CCn1c(CN2CCC(O)(C(=O)OC)CC2)nc2c(F)cccc21,-8.235
9,Cc1onc(N)c1S(=O)(=O)N1CCCCC1C (centres undefined),-5.745
10,COCC1CC2(CCN(C(=O)c3cnc4ccccc4c3)CC2)CO1.O=C(O)C(F)(F)F (centres undefined),5.909
11,Cn1cnc2ccc(NC(=O)CCCn3cccn3)cc2c1=O,106.9
12,O=C1NC2(Cc3ccccc31)CN(CC1CCCC1)C2,92.98
13,CC(O)C1CCN(C(=O)Nc2nc(-c3ccccc3)ns2)CC1 (centres undefined),-6.98
14,O=C(Cn1nc2c(cc1=O)CCCC2)NC(Cc1ccccc1)C(=O)O (centres undefined),101
15,CN1CCC(c2cccc(Cc3ccc(F)cc3)n2)CC1,-5.274
16,Cc1cc(N2C[C@H](C3CC3)[C@@H](N)C2)nc(N2CCCCC2)n1,11.86
17,O=C(C1CNCCN1C(=O)CCc1cccnc1)N1CCOCC1 (centres undefined),99.11
18,CCn1ncc(S(=O)(=O)N2CCCC3(CC=CNC3=O)C2)c1C (centres undefined),120.2
19,O=c1n(CCNc2cccc3ccccc23)nc2ccccn12,88.07
20,Cc1ccsc1-c1nccn1CCN(C)S(C)(=O)=O,-5.374
21,COCCCN1C(=O)CC[C@H]2CN(Cc3ccc4occc4c3)CC[C@H]21,-8.694
22,Cc1ccc(-c2n[nH]cc2CN(Cc2nccn2C)C(C)C)cc1C,-8.138

row,Structure (SMILES),Percent Effect [%]
1,N#Cc1ccc(CC(=O)N2CCC(Nc3cccnn3)CC2)cc1,101.7
2,CN(C)c1ccc(CN2CCN(c3ccc(C#N)cc3)C(=O)C2)cn1,27.75
3,O=C(Nc1cc(-n2cccc2)ccc1F)N1CCCC1,-21.77
4,O=C(NCC1CC1)C1CCCN(c2cccc(C(F)(F)F)n2)C1 (centres undefined),-14.15
5,Cc1ccc(CCC(=O)N2CCOCC2)cc1Cl,-2.511
6,COC(=O)N1CCN2C[C@H](CO)[C@@H](c3ccccc3)[C@H]2C1,95.68
7,COc1ncccc1-c1cc(C(N)=O)ccn1,12.1
8,COC(=O)c1ccc(N2CCN(CCN3CCOCC3)C(C)C2)cc1 (centres undefined),-3.012
9,CCS(=O)(=O)NCC1Cn2nnc(-c3ccccc3)c2CO1 (centres undefined),4.629
10,CN(C)Cc1nc(C(C)(C)NC(=O)c2ccnn2C)no1,0.5486
11,Cc1cn2c(CN(C)C(=O)c3ncoc3C)c(C)nc2s1,-12.17
12,Cc1cc(C(=O)NC2CCc3c(ccc(=O)n3CC(C)C)C2)no1 (centres undefined),105.4
13,CCCC(Nc1nc(COCC)nc2c1CCNCC2)c1nccn1C (centres undefined),3.628
14,CC(=O)N1CCN(Cc2cccc3c2sc2ccccc23)CC(O)C1 (centres undefined),-0.8612
15,O=C(NCC(Cc1cccc(F)c1)N1CCCC1=O)c1cnccn1 (centres undefined),-11.28
16,CN(C)c1nccc(C2CCN(C3CCCCC3O)CC2)n1 (centres undefined),139.6
17,Cn1cc(C2CCCN2C(=O)Cc2coc(-c3ccccc3)n2)cn1 (centres undefined),-3.572
18,COCc1noc(-c2ccc(N(C)Cc3c(C)n[nH]c3C)nc2)n1,-8.806
19,CCc1ncc(C(=O)N2CCCCC2Cn2cccn2)s1 (centres undefined),-1.613
20,Cc1ccc(C(C)NCc2cn(CCC(N)=O)c3ccccc23)cc1C (centres undefined),-0.5436
21,CCCn1ccnc1CNC(=O)C1COc2cc(OC)ccc2C1 (centres undefined),-6.706
22,O=S(=O)(c1cccs1)N1CCN2C[C@H](OCC3CC3)C[C@H]2C1,12.99

row,Structure (SMILES),Percent Effect [%]
1,Cc1ccccc1CN(Cc1ccccn1)C(=O)CN(C)C(C)C,-1.429
2,Cc1nc(C)n(CC2CN(CCC(=O)N3CCCCC3)CCO2)n1 (centres undefined),110.4
3,Cc1csc(N2CCN(C(=O)c3cc(Cl)c[nH]3)CC2)n1,-16.71
4,Cc1nn(C)c(N(C)C)c1CNCc1ccnn1C,-14.99
5,CN(C)c1nc2c(c(N(C)C)n1)CCN(C(=O)CN1C[C@@H]3CC[C@H]1C3)C2,-4.711
6,O=C(c1ccc2[nH]nnc2c1)N1CC[C@H](O)[C@]2(CCCO2)C1,85.31
7,Cn1ccnc1C(=O)NC[C@@H]1OC[C@H]2CN(S(C)(=O)=O)CC[C@H]21,-19.48
8,Cc1ccc(C)c(OC(C)C(=O)Nc2cccnc2)c1 (centres undefined),-35.64
9,O=C(c1ccnnc1)N1CCC2(CCN(c3ccsc3)C2=O)C1 (centres undefined),3.217
10,CC(C)N(Cc1nccn1C)C(=O)c1cnc(O)cn1,-3.4
11,COCC(=O)N1Cc2nc3c(C)c(-c4cccs4)nn3c(O)c2C1,99.09
12,CC(=O)N1CCN(C(=O)Cc2cnc(-c3c(Cl)cccc3Cl)s2)CC1,110.1
13,COc1ccccc1C(=O)N1CCCC1Cn1cc(C)cn1 (centres undefined),-4.126
14,c1ccc(Cn2cccn2)c(CN2CCCCC2CCn2ccnc2)c1 (centres undefined),-5.854
15,Cc1n[nH]c(=O)c2c(NC(=O)CN3CCOCC3C)oc(C)c12 (centres undefined),12.8
16,COc1c(C)cnc(CNC(=O)CCOCC(C)C)c1C,11.08
17,CCc1nc(C2CCCN(C(=O)c3cccc(C(N)=O)c3)C2)no1 (centres undefined),115.3
18,O=C(O)[C@@H]1CN(Cc2cc3c(cc2Cl)OCO3)C[C@H]1C1CC1,-1.718
19,O=C(C1CN(c2ncc(F)cn2)CC12CCOCC2)N1CC=CC1.O=C(O)C(F)(F)F (centres undefined),-11.35
20,COc1ccnc(N2CCC3(CC2)[C@H](O)C[C@@H]3OCCN(C)C)n1,-4.525
21,O=c1cc2c(nn1CN1CCN(c3ccccc3)CC1)CCC2,10.03
22,O=C(CCCNc1ncccn1)N1CCCC(n2cccn2)C1 (centres undefined),2.216

row,Structure (SMILES),Percent Effect [%]
1,CC(CNC(=O)c1cc(C2CC2)on1)N1CCc2ccccc21 (centres undefined),110.3
2,CN(CC1(C)COC1)C(=O)c1cc(-c2ccn(C)n2)nc2ccccc12,106.6
3,CCc1ccc2nc(NCCCN(CCO)CCO)cc(C)c2c1,14.19
4,CN(CCc1ccccn1)C(=O)c1cn2c(n1)CNCC2,-0.4774
5,O=C(c1ccc(-c2cnco2)cc1)N1CCC(Nc2cccnn2)CC1,107
6,CN(C)C(C(=O)N1CC(Oc2ccccc2F)C1)c1ccccc1F (centres undefined),-4.147
7,Cc1ccc(C2CSCCN2CCS(C)(=O)=O)cc1 (centres undefined),-9.324
8,CCN(C(=O)C1=NN(c2ccccc2)C(=O)CN1)c1ccccc1,14.38
9,CCN(Cc1ccoc1)C(C(N)=O)c1cccc(Br)c1 (centres undefined),12.55
10,COCc1ccccc1C(=O)N1CCC(CNC(=O)OC(C)(C)C)C1 (centres undefined),-8.221
11,COCC(=O)N1CCC(c2nc3ccc(N4CCOCC4)cn3n2)CC1,-4.439
12,CC(C)(C)C(=O)NCCc1ccn(-c2ccccc2)n1,8.286
13,CCc1ncc(-c2nccn2-c2cccc(CC(=O)O)c2)cn1,-3.277
14,Cc1cc(N(C)C)cc(C2CCN(S(=O)(=O)c3cccnc3)C2)n1 (centres undefined),129.7
15,CNc1cc(C(=O)NCCC2=CSC3=NCCCN23)ccn1,99.62
16,CCN(CC)CC1CN(Cc2nccs2)Cc2nccn2C1.O=C(O)C(F)(F)F.O=C(O)C(F)(F)F (centres undefined),-6.3
17,CN1CC(=O)N(c2cccnc2)CC12CCN(C(=O)c1cccnc1)C2.O=C(O)C(F)(F)F.O=C(O)C(F)(F)F (centres undefined),-6.437
18,Cc1ccc(CN2CCN(c3cc(NCCO)ncn3)CC2CCO)o1 (centres undefined),-3.553
19,COc1ccccc1C1CNC(=O)c2nc(-c3ncc[nH]3)[nH]c2C1 (centres undefined),-17.95
20,NC(=O)CSCC(=O)N1CCc2cc(Cl)cc(Cl)c2C1,-10.26
21,COc1ccc(F)c(CN2CCCC3(CCN(S(C)(=O)=O)C3)C2)c1 (centres undefined),-4.467
